V-ATPase pHluor: regulators of yeast V-ATPase proton transport. S. cerevisiae, pHLuorin cytosolic pH fluorescence. response, % at 10 µM. hit rate 0.37% among 350,000. AID 504577; in the data active means response mostly above about 7.3%, no sharp cut-off; inactive means mostly below about 5.4%; further: actives read high
proKLK7 act: proKLK7 (human) activation, primary screen; P49862; purified proKLK7, EDANS-DABCYL substrate fluorescence; 100% is mature enzyme control, 0% vehicle; activation, % at 7 µM; hit rate 0.9% among 370,000;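 active means activation above the mean of all tested compounds plus 3 SD, computed per campaign excluding outliers beyond control limits, cut at about 13% in these data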
ADAM17 inh: inhibits human ADAM17; recombinant ADAM17, EDANS/DABCYL FRET peptide cleavage; P78536; hit rate 0.83% among 370,000; inhibition, % at 6.95 µM; AID 720648;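 active means inhibition above the mean of compounds lying between control limits plus 3 SD, set per campaign, cut at about 8.5% in these data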;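 further: 0% = DMSO-only wells as the low control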
ADAM10 inh: inhibitors of human ADAM10; hit rate 0.62% among 370,000; O14672; inhibition, % at 7 µM; recombinant ADAM10, EDANS/DABCYL FRET peptide cleavage, 3 h;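 active means inhibition above a per-campaign cutoff equal to the mean of compounds falling between control-based bounds plus 3 SD, cut at about 20% in these data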;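 further: 0% = DMSO wells while the 100% control is not disclosed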
Target sequence (O14672 214-748 limits assumed): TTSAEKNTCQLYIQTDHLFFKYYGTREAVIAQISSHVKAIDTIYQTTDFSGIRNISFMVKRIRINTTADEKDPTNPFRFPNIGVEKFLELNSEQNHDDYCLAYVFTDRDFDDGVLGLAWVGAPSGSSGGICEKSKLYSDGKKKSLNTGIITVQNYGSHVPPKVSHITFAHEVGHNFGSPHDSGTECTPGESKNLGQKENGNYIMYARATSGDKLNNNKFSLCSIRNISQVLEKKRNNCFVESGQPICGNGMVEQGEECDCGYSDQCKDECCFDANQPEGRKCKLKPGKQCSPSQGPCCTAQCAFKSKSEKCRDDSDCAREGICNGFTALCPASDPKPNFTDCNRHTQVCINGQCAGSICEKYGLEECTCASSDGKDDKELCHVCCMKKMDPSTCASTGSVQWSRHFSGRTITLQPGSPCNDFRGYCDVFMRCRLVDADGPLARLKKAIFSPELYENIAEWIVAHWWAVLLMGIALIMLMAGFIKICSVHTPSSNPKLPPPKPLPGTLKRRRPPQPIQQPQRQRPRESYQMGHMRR
ADAM10 confirm: confirmation of inhibitors of human ADAM10; shares compounds with ADAM10 inh; ADAM10 QFRET peptide cleavage, EDANS fluorescence; inhibition, % at 6.95 µM; hit rate 1% among 2,100;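 active means inhibition above about 20% chosen separately for each screening run, limit read from the data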;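 further: 0% = DMSO wells and 100% = marimastat wells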
ADAM17 counter: counter-screen for ADAM10 exosite inhibitors: inhibitors of human ADAM17. shares compounds with ADAM10 inh. ADAM17 QFRET peptide cleavage, EDANS fluorescence. inhibition, % at 6.95 µM. hit rate 0.5% among 2,100. AID 743214;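 active means mean triplicate inhibition above the solvent-only control wells' mean plus 3 SD, cut at about 12% in these data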;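 further: 0% = DMSO wells and 100% = marimastat wells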
ADAM10 counter: counter-screen for ADAM17 exosite inhibitors: inhibitors of human ADAM10; shares compounds with ADAM17 inh; hit rate 47% among 2,900; recombinant ADAM10, EDANS/DABCYL FRET peptide cleavage, 3 h; inhibition, % at 6.95 µM;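 active means mean inhibition over the triplicate runs exceeds the activity threshold set in the earlier primary screen, cut at about 20% in these data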;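 further: 0% = DMSO wells and 100% = marimastat wells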
ADAM17 confirm: human ADAM17 inhibition, confirmation | shares compounds with ADAM17 inh | recombinant ADAM17, EDANS/DABCYL QFRET peptide cleavage | inhibition, % at 6.95 µM | hit rate 65% among 2,900;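 active means mean inhibition across replicates above the hit cutoff set in the primary screen, cut at about 8.5% in these data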;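 further: 0% = DMSO wells and 100% = marimastat wells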
Numbers without * were called inactive; . = not tested or not shown. This is a sample that favours compounds with a hit; in the whole collection about 2.3% have one here.

SMILES	V-ATPase pHluor	proKLK7 act	ADAM17 inh	ADAM10 inh	ADAM10 confirm	ADAM17 counter	ADAM10 counter	ADAM17 confirm
S=C(Nc1ccc2nc(-c3ccccn3)c(-c3ccccn3)nc2c1)N1CCCCC1	0	.	.	.	.	.	.	.
OC(c1ccc(F)c(F)c1)c1nc(-c2csc3ccccc23)cs1 (stereo not given)	.	0	6	10	.	.	.	.
COC(=O)C1CN(C2CC2)CCS(=O)(=O)N1Cc1cn(Cc2ccc(F)cc2)nn1 (stereo not given)	.	1	-2	-2	.	.	.	.
CC(C)(C)c1ccc(-c2nnc(SCC(=O)Nc3ccc(S(=O)(=O)Nc4nccs4)cc3)n2-c2ccc(Cl)cc2)cc1	.	0	13*	27*	11	2	27*	16*
CCOc1ccc(CCN2C(=S)N([C@@H](Cc3ccc(O)cc3)CN3CCC[C@@H]3CN3C(=S)NC[C@@H]3CC(C)C)C[C@@H]2Cc2ccc(O)cc2)cc1	.	0	9.8*	23*	11	3	47*	24*
COC(=O)[C@]12C[C@H](CC(=O)NCc3ccc(OC)c(OC)c3)C(=O)N(Cc3cccc4ccccc34)C1=C[C@H](C(C)(C)C)O[C@@H]2C	.	1	8.8*	20*	7	3	29*	22*
COCc1cc(N2CCN(C(=O)OC(C)(C)C)C[C@@H]2C)ccc1N1CC[C@@H](O)C1	.	1	-1	-10	.	.	.	.
COC(=O)c1cc(S(=O)(=O)NCC2CCN(C(=O)C(=O)c3cccs3)CC2)cs1	.	0	-6	-2	.	.	.	.
Cc1ccc(S(=O)(=O)N2CCC(=O)N([C@H](COC(=O)Nc3ccccc3)Cc3ccccc3)CC2)cc1	.	1	8.9*	20*	3	1	19	13*
Cc1ccc(S(=O)(=O)N/N=C/c2ccc(OS(=O)(=O)c3ccc(C)c([N+](=O)[O-])c3)cc2)cc1	0	0	12*	26*	8	2	36*	20*
CCc1cc(Cn2nc(-c3ccccc3)cc2C(=O)NCc2cccc(Br)c2)on1	5	0	14*	21*	13	4	36*	22*
Cc1ccccc1C(=O)NNC(=S)NC(=O)c1ccc(Cl)cc1Cl	1	0	3	6	.	.	.	.
O=C(Nc1cccc(Cl)c1)OCCOCCOC(=O)Nc1cccc(Cl)c1	4	1	9.8*	21*	4	2	20	13*
CCCCCCCCNS(=O)(=O)/C=C/c1ccccc1CNC(=O)OC(C)(C)C	.	0	11*	21*	12	3	31*	15*
Cc1ccccc1-n1c(SCC(=O)N(C)C2CCS(=O)(=O)C2)nnc1-c1ccncc1 (stereo not given)	-1	-1	-3	-4	.	.	.	.
O=C(Cn1c(-c2cncs2)nc2ccccc21)NC1CCCCC1	.	-1	2	-7	.	.	.	.
COC(=O)C(NC(=O)c1ccccc1C)(Nc1ncc(S(=O)(=O)c2ccc([N+](=O)[O-])cc2)s1)C(F)(F)F (stereo not given)	2	1	12*	33*	1	1	18	8
CC(C)Oc1ccc(CNC(=O)CC(c2ccccc2)c2cc(Cl)ccc2O)cc1 (stereo not given)	2	0	16*	25*	8	3	33*	16*
COc1cccc(CNC(=O)[C@H]2CCCN2C(=O)[C@H]2CCCN2C(=O)c2cccc(Cl)c2)c1	.	1	-6	-3	.	.	.	.
COc1c(C(O)CC(C)C)ccc2c1C(=O)OCc1cc(C)cc(O)c1O2 (stereo not given)	2	0	1	-3	.	.	.	.
COC(=O)c1cc(-c2ccc(Cl)s2)c(=O)n2c1CCC2	.	4	-99	-417	.	.	.	.
CC(C)CC1C(=O)N(Cc2cn(CCC3OCCO3)nn2)CCS(=O)(=O)N1Cc1ccc(-c2ccc(F)cc2)cc1 (stereo not given)	-4	0	11*	25*	7	3	31*	17*
C=C(C)COc1ccc(-c2nc(N)ncc2-c2ccc(OC)cc2)c(O)c1	.	0	16*	27*	6	4	13	17*
Cc1ccc(C(O)c2ncc(-c3cccc(C(F)(F)F)c3)[nH]2)c(C)c1 (stereo not given)	.	0	5	5	.	.	.	.
COc1ccc(S(=O)(=O)N2CCN(CC(=O)N3CCc4ccccc4C3)CC2)cc1OC	1	0	-7	-1	.	.	.	.
SMILES	V-ATPase pHluor	proKLK7 act	ADAM17 inh	ADAM10 inh	ADAM10 confirm	ADAM17 counter	ADAM10 counter	ADAM17 confirm
CC(C)c1cc(C(=O)NCCc2cccs2)c(N)s1	.	0	0	-4	.	.	.	.
Cc1ccc(NC(=O)Cc2ccc(Cl)c(Cl)c2)cc1S(=O)(=O)N(C)C	1	1	15*	28*	3	1	17	9.6*
Cc1cccc(OCc2nnc(SCC(=O)N3c4ccccc4CCc4ccccc43)o2)c1	1	0	5	9	.	.	.	.
CC1CC1C(=O)N1CCC(Oc2cccnc2)CC1 (stereo not given)	.	0	-3	-2	.	.	.	.
NC(=O)NC(Cc1ccccc1)C(=O)Nc1ccc(S(N)(=O)=O)cc1 (stereo not given)	5	0	-4	-5	.	.	.	.
CCCCOc1ccc(C2OC34CCCCC3C(C#N)(C#N)C2(C#N)C(=N)O4)cc1 (stereo not given)	-8	.	.	.	.	.	.	.
COC(=O)[C@]12C[C@H](CC(=O)NCc3cccs3)C(=O)N(CCC3=CCCCC3)C1=C[C@H](C1CCCC1)O[C@@H]2C	.	-1	2	8	.	.	.	.
Cc1nc(SC2CC(=O)N(c3cc(Cl)cc(Cl)c3)C2=O)nc2c1CCCC2 (stereo not given)	-1	0	10*	34*	5	1	11	8
NC(=O)CC(NC(=O)c1ccc(Br)cc1)c1ccc(N2CCCCCC2)c([N+](=O)[O-])c1 (stereo not given)	-13	-1	12*	22*	3	1	10	5
CC(C)c1c(C(=O)N/N=C/c2cccc3ccccc23)nnn1-c1nonc1N	1	1	10*	20*	13	6	27*	20*
CCOc1ccc(OCC)c(NC(=O)C2CCCN(S(=O)(=O)c3cccs3)C2)c1 (stereo not given)	-3	0	12*	28*	0	-1	1	0
O=S(=O)(NCCOCC(F)(F)C(F)F)c1ccc2oc3ccccc3c2c1	-1	0	9.5*	29*	1	0	32*	21*
OCCNc1nc(Nc2ccccc2Oc2ccccc2)nc(N2CCCC2)n1	9	0	12*	27*	7	1	21*	13*
